Data: PubChem BioAssay
Unmarked numbers belong to inactive results. Calls of active or inactive are those of the source. Cut-off read from the data, not from the text of the source: active = inhibition above about 42%; inactive = the rest.

What follows are compounds tested against Nuclear receptor subfamily 5 group A member 2 (Homo sapiens) (UniProt O00482) (assay: LRH-1 (NR5A2) inverse agonists, retest, confirmation, cell-based, luminescence (AID 651613;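 note: HEK293T cells co-transfected with LRH-1 and StAR promoter luciferase reporter; 0% = vehicle wells and 100% = parental cells lacking receptor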)). Details: cell-based LRH-1 luciferase reporter, inverse agonism; at 3.6 µM; hits give high values.
Chain of Nuclear receptor subfamily 5 group A member 2 (Homo sapiens) (O00482 whole entry, looked up): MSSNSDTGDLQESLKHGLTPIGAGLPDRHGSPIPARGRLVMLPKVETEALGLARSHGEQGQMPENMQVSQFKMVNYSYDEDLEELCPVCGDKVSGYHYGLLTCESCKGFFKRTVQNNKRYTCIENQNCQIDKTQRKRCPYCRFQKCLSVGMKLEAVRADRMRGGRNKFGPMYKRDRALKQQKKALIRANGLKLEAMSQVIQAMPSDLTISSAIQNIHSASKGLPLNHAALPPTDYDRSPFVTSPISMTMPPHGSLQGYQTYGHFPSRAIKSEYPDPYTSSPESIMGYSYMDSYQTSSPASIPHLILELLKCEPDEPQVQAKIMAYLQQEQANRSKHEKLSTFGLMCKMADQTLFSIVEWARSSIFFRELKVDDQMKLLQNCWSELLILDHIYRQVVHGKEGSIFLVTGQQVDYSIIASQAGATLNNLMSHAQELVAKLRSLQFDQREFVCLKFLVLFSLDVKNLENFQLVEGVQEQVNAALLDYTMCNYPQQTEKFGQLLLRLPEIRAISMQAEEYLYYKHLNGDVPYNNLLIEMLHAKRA
`COc1ccc(CCNC(=O)CSc2nnc(CNc3ccc(Cl)cc3)o2)cc1OC` was tested, and the inhibition was 48.7% (active).
Compound `Cc1cccc(CSC(Nc2ccc(F)cc2)=C(C#N)C#N)c1` has an inhibition of 35%.
For `COc1ccc(CCNC(=O)COC(=O)C2CC2C)cc1` (stereo unspecified), the inhibition was 47.1% (active).
In the case of `COc1ccc(CCNC(=O)COC(=O)c2cccn2C)cc1`, the inhibition is reported as 42.9% (active).
In the case of `Cc1ccc(CC(=O)Nc2ccncc2)cc1`, the inhibition is reported as 64.3% (active).
In the case of `Cc1cc(NC(=O)c2ccc([N+](=O)[O-])o2)ccc1NC(=O)c1ccco1`, the inhibition is reported as 50.6% (active).
In the case of `Cc1ccc(OCCC(=O)OCC(=O)Nc2ccc(N3CCOCC3)cc2)cc1`, the inhibition is reported as 54.8% (active).
In the case of `Cc1ccccc1C(=O)NC1CCN(CC(=O)Nc2ccc(Br)cc2)CC1`, the inhibition is reported as 59.1% (active).
Compound `COc1ccc(N2C(=O)C(Cl)=C(N3CCOCC3)C2=O)cc1` has an inhibition of 34.9%.
In the case of `O=C1/C(=C/c2ccccc2)CN(C(=O)CCN2CCOCC2)C/C1=C\c1ccccc1`, the inhibition is reported as 44.3% (active).
Compound `Oc1c(Cl)cc(CN2CCOCC2)c2cccnc12` has an inhibition of 18.4%.
`CCC(=O)Nc1ccc(NC(=O)CSc2nc3c(c(=O)n(C)c(=O)n3C)n2CC)cc1` was tested, and the inhibition was 58.8% (active).
With `CCNc1cc(N2CCCC2)ccc1[N+](=O)[O-]` the inhibition was 40.2%.
For `CC(=O)Nc1cc(-c2ccc(S(C)(=O)=O)cc2)cn2c(-c3ccc(F)cc3)cnc12`, the inhibition was 53.4% (active).
In the case of `O=C(c1ccco1)N1CCCC(N2CCN(c3cccc(C(F)(F)F)c3)CC2)C1` (stereo unspecified), the inhibition is reported as 51% (active).
For `Cc1cc(C(=O)N/N=C/c2ccc([N+](=O)[O-])o2)c(C)o1`, the inhibition was 71.5% (active).
